This is a sample that favours compounds with a hit; in the whole collection about 4.1% have one here.
UHRF1 binding – UHRF1 methyl-DNA binding inhibition; Q96T88; UHRF1 binding to methylated oligo, TR-FRET; inhibition, % at 4.4 µM; 370,000 tested, 0.75% active; AID 687016; in the data active means inhibition above about 21%;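 further: UHRF1 SRA domain binding a hemimethylated CpG hairpin DNA probe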
PRMT1 FP inh – blocks human protein arginine methyltransferase 1; inhibition, % at 2.79 µM; 370,000 tested, 1.3% active; recombinant PRMT1, activity-based probe fluorescence polarization; Q99873; AID 652257;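 active means inhibition above about 21% made by adding two undisclosed values, limit read from the data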
MBD2 DNA inh – blocks human MBD2 binding to methylated DNA. 370,000 tested, 0.31% active. TR-FRET, MBD2 binding to methylated oligonucleotide. inhibition, % at 4.4 µM. Q9UBB5. AID 686964; in the data active means inhibition above about 13%
LEDGF integ inh – blocks HIV-1 LEDGF/p75-dependent DNA integration. TR-FRET IN-LEDGF/p75 DNA integration, Eu/Cy5. inhibition, % at 3.7 µM. 370,000 tested, 0.64% active;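 active means inhibition above the screen-wide mean plus 3 SD, cut at about 13% in these data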;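 further: signal is the Cy5 over europium emission ratio at 671 and 618 nm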
ABHD5-PLIN5 inh – inhibitors of human ABHD5-perilipin-5 interaction; Q00G26+Q8WTS1; Split G. princeps luciferase complementation, luminescence, 4 h; inhibition, % at 4 µM; 360,000 tested, 0.78% active; AID 602281;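 active means inhibition above the mean inhibition across every tested compound plus 3 SD, cut at about 22% in these data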
Target sequence (Q00G26 whole entry, looked up): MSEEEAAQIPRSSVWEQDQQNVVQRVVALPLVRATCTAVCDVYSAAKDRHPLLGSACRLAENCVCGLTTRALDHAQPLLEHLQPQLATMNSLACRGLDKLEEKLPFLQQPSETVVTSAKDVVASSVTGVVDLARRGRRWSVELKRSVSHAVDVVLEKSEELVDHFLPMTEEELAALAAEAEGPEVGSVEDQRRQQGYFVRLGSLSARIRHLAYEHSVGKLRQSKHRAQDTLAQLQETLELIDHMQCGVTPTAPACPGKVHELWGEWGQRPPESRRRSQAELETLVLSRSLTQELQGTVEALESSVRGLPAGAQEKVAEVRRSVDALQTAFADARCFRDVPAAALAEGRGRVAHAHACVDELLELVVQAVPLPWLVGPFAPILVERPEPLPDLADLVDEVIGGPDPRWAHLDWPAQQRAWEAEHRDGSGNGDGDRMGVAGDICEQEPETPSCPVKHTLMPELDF
Target sequence (Q8WTS1 whole entry, looked up): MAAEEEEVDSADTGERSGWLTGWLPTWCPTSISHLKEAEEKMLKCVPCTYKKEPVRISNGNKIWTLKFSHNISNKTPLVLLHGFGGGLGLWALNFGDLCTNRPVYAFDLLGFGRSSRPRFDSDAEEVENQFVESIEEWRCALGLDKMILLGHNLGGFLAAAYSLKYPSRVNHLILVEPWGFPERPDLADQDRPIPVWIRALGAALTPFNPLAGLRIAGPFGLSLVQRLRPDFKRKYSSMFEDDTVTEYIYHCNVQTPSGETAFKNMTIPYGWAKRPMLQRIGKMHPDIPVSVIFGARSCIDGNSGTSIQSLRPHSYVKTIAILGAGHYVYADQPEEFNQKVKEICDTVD
rCAG binder – molecules binding r(CAG) RNA repeats | r(CAG) RNA repeat, TO-PRO-1 dye displacement fluorescence | inhibition, % at 3 µM | AID 651821 | 370,000 tested, 1.3% active;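 active means inhibition above the plate cutoff, the mean of all test compounds on that plate plus 3 SD, cut at about 35% in these data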;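 further: higher means more dye released from RNA so lower well fluorescence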
PRMT1 confirm – PRMT1 (human) inhibition, FP confirmation; shares compounds with PRMT1 FP inh; inhibition, % at 2.79 µM; 3,300 tested, 42% active; AID 687036; recombinant His-PRMT1, activity-based probe fluorescence polarization;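 active means mean inhibition across replicates above the hit cutoff derived for the earlier primary screen, cut at about 22% in these data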
Large screens that a line does not name were inactive (follow-up assays come after a bar, where shown); ! = a repeat was not active.

O=C(c1ccccc1)c1ccc(O)cc1O	PRMT1 FP inh 73 | PRMT1 confirm 42
NC1=NC(=O)C(CC(=O)NCc2ccccc2)S1 (centres undefined)	none
Clc1ccc2nc(-c3ccco3)c(Cc3ccsc3)n2c1	PRMT1 FP inh 46.7, ABHD5-PLIN5 inh 49.1 | PRMT1 confirm 22.8
c1ccc(NCc2nc3ccccc3n2CCOc2ccccc2)cc1	none
CC1(C(=O)NS(=O)(=O)c2ccccc2)CCN1C(=O)CC1CCCCC1 (centres undefined)	none
Cn1c(N)c(C(=O)NCc2ccccc2)sc1=S	PRMT1 FP inh 25.6 | PRMT1 confirm inactive
COc1ccc(C(=O)CSC#N)cc1OC	PRMT1 FP inh 40.7 | PRMT1 confirm 22.7
CC(C)C(=O)N=C1NC(=O)CS1	PRMT1 FP inh 55 | PRMT1 confirm 35
Cc1cccc(N2C(=O)CC(Sc3nnc(C)s3)C2=O)c1 (centres undefined)	PRMT1 FP inh 60.6 | PRMT1 confirm 43.8
CCCc1cc(=O)[nH]c(SCC(=O)Nc2ccc(N3CCCCC3)cc2)n1	PRMT1 FP inh 49 | PRMT1 confirm inactive
O=C(c1ccc(C#Cc2ccccc2)cc1)N1CCC(O)CC1	none (no result: ABHD5-PLIN5 inh)
O=C(CSc1nnc(-c2ccccc2)n1-c1ccc(Cl)cc1)Nc1cccc2ccccc12	none (no result: ABHD5-PLIN5 inh)
O=C(O)c1ccc(COc2ccccc2/C=C2\NC(=O)N(Cc3ccc(F)cc3)C2=O)cc1	none
COC(=O)c1ccc2nc(C3CCCCC3)c(Cc3ccccc3OC)n2c1	none (no result: ABHD5-PLIN5 inh)
COc1ccc(N=c2ssnc2Cl)cc1	none (no result: UHRF1 binding, PRMT1 FP inh, MBD2 DNA inh, LEDGF integ inh, rCAG binder)
CCOc1ccc(N2C(=O)CC(Sc3n[nH]c(-c4ccccc4)n3)C2=O)cc1 (centres undefined)	PRMT1 FP inh 32 | PRMT1 confirm 52
CN(C)C(=O)C[C@H]1C[C@@H]2c3cc(NC(=O)NC4CCCC4)ccc3O[C@@H]2[C@@H](CO)O1	none (no result: ABHD5-PLIN5 inh)
COc1ccc2cc3c(N)c(C(=O)N4CCCC4)sc3nc2c1	PRMT1 FP inh 40.8 (no result: ABHD5-PLIN5 inh) | PRMT1 confirm inactive
CCN(CC)c1ccc(/C=C(/C#N)c2nc3ccccc3[nH]2)c(OC(C)C)c1	PRMT1 FP inh 40.7 | PRMT1 confirm inactive
COc1ccc(-c2ccc3c(n2)CCCN3S(=O)(=O)c2ccc(C#N)cc2)cc1	PRMT1 FP inh 45.0 (no result: ABHD5-PLIN5 inh) | PRMT1 confirm 26.1
CCOC(=O)c1cc2c(ccn2C)n1CC(=O)N(Cc1ccccc1)c1ccc(F)cc1	none
CCCCCCC(=O)N(O)C1CC(=O)N(c2ccc(Cl)cc2)C1=O (centres undefined)	PRMT1 FP inh 50.9 | PRMT1 confirm 84.1
CCCCCCn1c(=O)[nH]c2nc3cc(N)c(C)cc3nc2c1=O	PRMT1 FP inh 132.3 | PRMT1 confirm 123.0
Oc1c(C=Nc2cccc3cccnc23)sc2ccccc12	PRMT1 FP inh 31 (no result: ABHD5-PLIN5 inh) | PRMT1 confirm 32
O=C(OCC#CCSc1nnc(-c2cccc3ccccc23)o1)C1CCC1	none (no result: ABHD5-PLIN5 inh, rCAG binder)
CCc1nnc(NC(=O)CN2CCN(CC)CC2)s1	none
CCC(=O)NNc1nc2c(F)cccc2s1	PRMT1 FP inh 48.6 | PRMT1 confirm inactive
COC(=O)[C@@]1(C)[C@H]2C(=O)N(C)C(=O)[C@H]2[C@H]2CN=C(SCC(=O)c3ccccc3)N21	PRMT1 FP inh 76 | PRMT1 confirm 80
O=C(O)CCS(=O)(=O)c1cccc2cccnc12	none
CC1(C)CC(=O)C2=C(C1)OC(N)=C(C#N)C2c1cc2c(cc1[N+](=O)[O-])OCO2 (centres undefined)	PRMT1 FP inh 58.4 | PRMT1 confirm 30.7
COc1cc(OC)c(C2CC(=O)N3CN(c4ccccc4C)CSC3=C2C#N)cc1OC (centres undefined)	PRMT1 FP inh 29 (no result: ABHD5-PLIN5 inh) | PRMT1 confirm 80
COC(=O)C1=C(C)N(Cc2ccccc2C(F)(F)F)C(=NCc2ccccc2)NC1c1ccc(Cl)cc1 (centres undefined)	none (no result: ABHD5-PLIN5 inh)
C=CCn1c2ccccc2c2n[nH]c(=S)nc21	PRMT1 FP inh 30 | PRMT1 confirm inactive
O=C(NCC1COCCO1)C1CCN(S(=O)(=O)c2ccc(Br)s2)CC1 (centres undefined)	none (no result: ABHD5-PLIN5 inh)
S=C(NCCCN1CCOCC1)NCCCN1CCOCC1	PRMT1 FP inh 39.9 | PRMT1 confirm 57.9
Cc1cc(Br)cn2c(Cc3cccc(F)c3)c(-c3ccco3)nc12	PRMT1 FP inh 34.9 (no result: ABHD5-PLIN5 inh) | PRMT1 confirm 30.1
CCN1CCc2nc(N)sc2C1	PRMT1 FP inh 45 | PRMT1 confirm 22
COc1ccc2c(CC(=O)OCC(=O)Nc3ccc(C)cc3)coc2c1	none
CC(C)C(NC(=O)C12CC3CC(CC(C3)C1)C2)C(=O)N/N=C/C1=C(N2CCOCC2)C(=C\c2cccc([N+](=O)[O-])c2)/CC1 (centres undefined)	none
CN1CCC2(CC1)C1CN(C)CC=C1C(C#N)=C(N)C2(C#N)C#N (centres undefined)	PRMT1 FP inh 39.7 | PRMT1 confirm 21.8!
O=C(NN=Cc1cccc(OCc2ccccc2)c1)c1cc(-c2ccc(Cl)cc2)n[nH]1	none (no result: ABHD5-PLIN5 inh)
Cc1ccc(OCc2nnc(SCC(=O)Nc3ncc(C)s3)o2)cc1	PRMT1 FP inh 29.8 | PRMT1 confirm inactive
COC(=O)c1cc(-c2ccc(C)o2)nc2ccccc12	PRMT1 FP inh 42.1 | PRMT1 confirm 23.8
Fc1ccc(N=c2ssnc2Cl)c(F)c1	PRMT1 FP inh 44 | PRMT1 confirm 41
CCOC(=O)c1cc2c(ccn2C)n1CC(=O)N(Cc1ccccc1)c1ccccc1	PRMT1 FP inh 29 | PRMT1 confirm inactive
O=C1CSc2ccc(C(=O)O)cc2N1	none
COc1ccc2oc(C)c(C(=O)c3ccccc3)c2c1	none
Cc1ccc(C)c(NC(=O)CSc2nc(C)cc(=O)[nH]2)c1	none (no result: ABHD5-PLIN5 inh)
CC(/C=C/c1ccc(N(C)C)cc1)=N\N=C(/N)SC1CC(=O)N(c2ccc(C(=O)O)cc2)C1=O (centres undefined)	none
CC(=NNC(=S)N1CC2CCC(CC2)C1)c1ccccn1	PRMT1 FP inh 37.4 | PRMT1 confirm inactive
O=C1C(C=Nc2ccccc2O)=C(O)c2ccccc21	none
COC(=O)[C@]12C[C@H](CC(=O)N3CCC(c4ccccc4)CC3)C(=O)N(CCC3=CCCCC3)C1=C[C@H](C1CCCC1)O[C@@H]2C	none (no result: ABHD5-PLIN5 inh)
COc1ccc(/C=N/c2c(-c3ccc(OC)cc3)nc3n2CCS3)cc1	none
COc1ccc(S(=O)(=O)Nc2nc3ccccc3s2)cc1	none
COC(=O)[C@]12C[C@H](CC(=O)NCc3cccc4ccccc34)C(=O)N(Cc3ccco3)C1=C[C@H](C(C)(C)C)O[C@@H]2C	none (no result: ABHD5-PLIN5 inh)
CCSS(=O)(=O)c1cccc2cccnc12	PRMT1 FP inh 93 | PRMT1 confirm 98
Cc1nnc(NC(=O)CCSCCC(=O)Nc2nnc(C)s2)s1	PRMT1 FP inh 29 | PRMT1 confirm 30
O=C(NCc1ccco1)Nc1c(Cl)cc(Cl)cc1Cl	none (no result: ABHD5-PLIN5 inh)
